# Rows were chosen to be rich in hits. Some 19% of all compounds tested hit in one or more screens of this group.
# DT40 TDP1 CPT – qHTS for Inhibitors of human tyrosyl-DNA phosphodiesterase 1 (TDP1): qHTS in cells in presence of CPT. Potency, µM (top dose mostly 46.2 µM), usual class: inhibitors. 420,000 tested, 12% active. chicken DT40 Tdp1-/-;hTDP1 cells + 20 nM CPT, ATP luminescence, 48 h; note: nearly all actives have a fitted effect of over 55% in size
#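 Chicken DT40 Tdp1-/- cells complemented with human TDP1, 400 cells/well, exposed to compounds plus 20 nM camptothecin for at least 48 h at 37 C; viability read as ATP content by CellTiter-Glo luminescence.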
# IL-1B inflam inh – qHTS for Inhibitors of Inflammasome Signaling: IL-1-beta AlphaLISA Primary Screen | THP-1 LPS/ATP IL-1B secretion, AlphaLISA, 16 h; hits give low values | activity change, % at 57.5 µM | 360,000 tested, 4.7% active | AID 743279, 2014; in the data active = activity change below about -50%; inconclusive = mostly about -30% to -49%
#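 THP-1 cells pretreated 1 hr with compounds (up to 57.5 uM final), then stimulated with LPS (250 ng/mL final) plus ATP (1.25 mM final); secreted IL-1B measured by AlphaLISA after 16 hr, decreased signal indicating inhibition.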
# ELG1 repair inh – qHTS screen for small molecules that inhibit ELG1-dependent DNA repair in human embryonic kidney (HEK293T) cells expressing luciferase-tagged ELG1. AID 504467, 2011. Potency, µM (doses to about 46.1 µM), usual class: inhibitors. HEK293T ELG1-luciferase reporter, luminescence, 16 h; DNA damage induced by 5-fluorouridine. 330,000 tested, 2.3% active; note: nearly all actives have a fitted effect of over 55% in size
#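 Cells (2,000 per well) received 5-fluorouridine plus test compound or DMSO and were incubated 16 hr at 37 °C, 5% CO2. Luciferase activity was read by luminescence 30 min after ONE-Glo addition; signal suppression marked inhibition of damage-induced ELG1 function.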
# TDP1 inh – qHTS Assay for Inhibitors of Tyrosyl-DNA Phosphodiesterase (TDP1); Tyrosyl-DNA phosphodiesterase 1 (Homo sapiens), Q9NUW8; recombinant TDP1, AlphaScreen DNA substrate cleavage; Potency, µM (doses to about 130 µM), most hits filed as inhibitors; 350,000 tested, 0.28% active; AID 485290, 2010; note: nearly all actives have a fitted effect of over 40% in size
# Target sequence (Q9NUW8 whole entry, looked up): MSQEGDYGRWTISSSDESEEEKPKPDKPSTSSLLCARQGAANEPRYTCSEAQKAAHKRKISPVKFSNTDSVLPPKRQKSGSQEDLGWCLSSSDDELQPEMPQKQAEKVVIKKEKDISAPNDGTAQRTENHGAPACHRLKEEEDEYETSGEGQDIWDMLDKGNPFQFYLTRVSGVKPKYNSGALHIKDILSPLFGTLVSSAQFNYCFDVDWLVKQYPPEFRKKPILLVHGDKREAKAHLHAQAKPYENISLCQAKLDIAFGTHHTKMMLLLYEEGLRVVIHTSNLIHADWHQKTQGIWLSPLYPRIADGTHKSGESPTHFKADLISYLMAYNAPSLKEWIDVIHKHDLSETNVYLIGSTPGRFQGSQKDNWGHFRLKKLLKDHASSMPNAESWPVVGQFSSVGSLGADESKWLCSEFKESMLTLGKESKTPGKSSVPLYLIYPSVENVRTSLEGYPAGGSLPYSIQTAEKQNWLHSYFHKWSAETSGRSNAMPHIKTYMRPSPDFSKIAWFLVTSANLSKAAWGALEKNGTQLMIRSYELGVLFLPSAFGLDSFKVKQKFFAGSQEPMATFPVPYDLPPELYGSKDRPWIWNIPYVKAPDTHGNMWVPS
#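 Steps: enzyme plus compound, 15 min RT; add biotin/phosphotyrosine-FITC oligonucleotide (15 nM final), react 5 min; add donor/acceptor beads (10 ug/ml final), 10 min; read AlphaScreen. Tdp1 at 1 nM final.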
# DT40 TDP1 no CPT – qHTS for Inhibitors of human tyrosyl-DNA phosphodiesterase 1 (TDP1): qHTS in cells in absence of CPT. DT40 Tdp1-/- hTDP1 cells, no CPT, ATP luminescence, 48 h. Potency, µM (top dose mostly 46.2 µM), hits mostly inhibitors. 420,000 tested, 15% active; note: nearly all actives have a fitted effect of over 55% in size
#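 Compound effects on proliferation are scored in DT40 Tdp1-/-;hTDP1 cells in the absence of CPT. ATP levels (CellTiter-Glo luminescence) are recorded after a ≥48 hr, 37 °C incubation.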
# Giardia kill – Small Molecules that selectively kill Giardia lamblia: qHTS; Giardia lamblia trophozoite viability; activity change, % at 7.66 µM, hits read low; 340,000 tested, 0.15% active; in the data active = activity change below about -80%; inconclusive = between about -30% and that limit;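 note: parasites exposed to compound for two days anaerobically before the ATP read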
#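 Giardia lamblia trophozoites (100 cells/well) were incubated with compounds for 48 h at 37 deg C under anaerobic conditions. Viability was read as ATP content by one-step luminescence after 15-30 min at room temperature.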
# Numbers stand for hits; . = inactive; ? = inconclusive; / = not tested or not shown; [ ] = remark or other dose. Unless noted, calls come from the whole dose curve; as a rule, active = well fitted curve in the direction sought with a large enough effect; inconclusive = small, poorly fitted or top-dose-only effect, or another doubt; inactive = no such curve, though single readings can be large; an effect the other way counts as inactive or inconclusive.
SMILES,DT40 TDP1 CPT,IL-1B inflam inh,ELG1 repair inh,TDP1 inh,DT40 TDP1 no CPT,Giardia kill
COc1ccccc1C(CNC(=O)c1oc2ccccc2c1C)N1CCCC1 (configuration not stated),?,.,.,.,23.1µM,.
Cc1ccc2cccc(NC(=O)c3cccc4c(Br)cccc34)c2n1,/,/,/,.,/,/
Cc1cc(C)c(NC(=O)Nc2sc3nc4n(c(=O)c3c2C)CCC(C)CC4)c(C)c1 (configuration not stated),.,/,/,.,.,/
COc1ccc(Br)c(Cn2c(C)c(C(=O)NCc3ccccc3C(F)(F)F)sc2=O)c1,?,.,/,/,?,/
Cn1c(SCC(=O)NCc2ccccc2)ncc(C(=O)Nc2ccccc2)c1=O,12µM,.,.,.,?,.
CC1=CC(C)(C)N(S(=O)(=O)c2ccc(C)cc2)c2ccc(C)cc21,5.8µM,.,.,.,18.4µM,.
COc1ccc2[nH]c(S(=O)Cc3ncc(C)c(OC)c3C)nc2c1 (configuration not stated),?,.,.,/,16µM,.
Cn1cc(CN(CCO)Cc2cccs2)c(-c2ccccc2F)n1,.,.,.,.,.,.
CCOC(=O)c1ccccc1NC(=O)COC(=O)CCC(=O)c1ccc(C)cc1,.,.,.,/,?,.
Cc1csc(CNc2ncnc3ccc(-c4cccnc4)cc23)c1,/,/,.,.,/,.
COc1ccc2nc(C)c3cc(C)oc3c2c1,.,.,.,.,.,.
Nc1cc(S(=O)(=O)N2CCCCC2)ccc1Oc1ccccc1,?,.,?,.,10µM,.
COc1ccccc1Cc1c(-c2cccc(Br)c2)nc2ccc(Br)cn12,?,.,/,/,?,/
CC(=O)N1CCC2(CCN(Cc3cc(C(F)(F)F)cc(C(F)(F)F)c3)CC2)CC1,.,/,/,/,?,/
CCN(CC)c1ccc2cc(-c3nc(-c4ccccc4)no3)c(=O)oc2c1,?,/,/,.,5.8µM,/
CCC(CC)C(=O)Nc1ccc(C(=O)OCc2cc(=O)n3nc(C4CC4)sc3n2)cc1,.,/,/,.,?,/
CC(=O)c1cccc(Nc2cc(C)nc3c(C)cccc23)c1,.,-75,.,.,?,.
O=C(OCC(=O)N1CCN(C(=O)c2ccco2)CC1)c1cc(-c2ccccc2)nc2ccccc12,.,-69.8,14.6µM,.,?,.
CC(=O)c1ccc(N2CCN(S(=O)(=O)c3ccc4c5c3CC(=O)N5CC(C)S4)CC2)cc1 (configuration not stated),21µM,.,.,.,21µM,.
COc1ccc2c(c1)c(CC(=O)NCc1ccc3c(c1)OCO3)c(C)n2C(=O)c1ccc(Cl)cc1,/,/,/,.,/,/
CC(C)CN(CCCNC(=O)CN1C(=O)CSc2ccc(S(=O)(=O)N3CCOCC3)cc21)CC(C)C,.,.,.,.,.,.
CCc1nc2c(OCC(=O)c3ccc(Cl)cc3Cl)cccn2c1N(C=O)Cc1ccc(OC)cc1,23µM,.,/,/,18µM,/
CC(=O)Nc1cccc(NC(=O)CSc2cn(CC(=O)N(C(C)C)C(C)C)c3ccccc23)c1,?,/,/,.,?,/
COc1cc(CNc2ccc3[nH]c(=O)[nH]c3c2)ccc1OCc1ccc(C)cc1,?,?,?,/,?,.
O=C(C1=C(O)C(=O)N(CC2CCCO2)C1c1ccccc1F)c1ccco1 (configuration not stated),.,-94,.,/,.,.
SMILES,DT40 TDP1 CPT,IL-1B inflam inh,ELG1 repair inh,TDP1 inh,DT40 TDP1 no CPT,Giardia kill
CCCCSc1nc2sc3c(c2c(=O)n1-c1ccccc1)CCN(C)C3,9.2µM,.,?,/,7.31µM,.
COc1ccc(OCc2cccc(C(=O)NN)c2)cc1,?,.,?,.,.,.
Cn1nc(C(C)(C)C)cc1N1C(=O)CCC1(C)C(=O)NC1CCCC1 (configuration not stated),.,.,/,/,.,/
Oc1ccc(NCc2cccc(OCc3ccccc3)c2)cc1,15µM,.,.,.,21µM,.
Cc1ccc(NC(=O)Cc2coc3c(C)c(C)ccc23)cc1Cl,.,/,/,.,.,/
Cc1cc(N2CCCC2)ccc1NC(=O)COc1cccc(C(F)(F)F)c1,8.2µM,.,?,.,4.6µM,.
CC(C)C(=O)N1CCN(c2ccc([N+](=O)[O-])cc2Cl)CC1,?,.,.,.,?,.
O=C1CCCN1c1ccc(CNS(=O)(=O)c2ccc(F)cc2)cc1,.,.,.,.,.,.
O=C(CNC(=O)c1ccco1)NNC(=O)c1n[nH]c(=O)c2ccccc12,.,.,.,.,.,.
O=C(CCc1nc2ccccc2c(=O)[nH]1)NCCN1C(=O)S/C(=C\c2ccc(Cl)cc2Cl)C1=O,8.2µM,.,.,.[0.505 µM],4.6µM,.
O=C(NN=Cc1c(O)ccc2ccccc12)C1CC1,5.8µM,.,/,/,5.17µM,.
Cc1ccc(C(=O)NCCCN2CCOCC2)cc1Cl,.,.,?,/,.,.
CC(=O)N1CCCC1c1nc2ccccc2n1Cc1ccccc1F (configuration not stated),.,/,/,.,?,/
O=C(Nc1nc2ccccc2s1)C1CCN(C(=O)c2ccco2)CC1,?,?,.,.,15µM,.
O=C(Nc1ccn(CCCN2CCN(c3ccccc3)CC2)c(=O)n1)OCc1ccccc1,?,.,/,/,15µM,/
N#Cc1ccccc1S(=O)(=O)N1CCN(C(=O)c2cc(=O)[nH]c3ccccc23)CC1,?,.,.,.,.,.
CC(C)[Si]1(C(C)C)OCC2OC(n3cnc4c(N)ncnc43)C(N)C2O[Si](C(C)C)(C(C)C)O1 (configuration not stated),13µM,?,/,/,12µM,.
Cc1ccccc1CSc1ncc(CO)n1Cc1ccc(F)cc1,18µM,/,/,.,?,/
